Test results: PubChem BioAssay (EPA / NIEHS)
Active and inactive are the calls of the source. Rule for the calls: active = hit-call score of the fitted dose curve at least 0.9, where 1 is the maximum; inactive = score below 0.9.

How the values were obtained:
Conditions in all cases: mRNA level, 48 h; actives raise or lower the signal
[1] = read-out: solute carrier (SLCO1B1), SLCO1B1 (gene 10599); assay: LTEA_HepaRG_SLCO1B1: Life Technologies and Expression Analysis (LTEA) Assay for solute carrier (SLCO1B1) using HepaRG (AID 2283530)
How it was run: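 SLCO1B1 transcript read by qRT-PCR (Fluidigm arrays), normalized to three housekeeping genes, after 48 h chemical exposure of HepaRG cells; bidirectional concentration-response fitting versus 0.5% DMSO baseline. Eight-point half-log series, maximum 100 uM.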

[2] = read-out: sulfotransferase 2A1 (SULT2A1), SULT2A1 (gene 6822); assay: LTEA_HepaRG_SULT2A1: Life Technologies and Expression Analysis (LTEA) Assay for sulfotransferase 2A1 (SULT2A1) using HepaRG (AID 2283531)
How it was run: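 HepaRG, 48 h chemical exposure, 8-pt half-log curve from 100 uM in 0.5% DMSO, duplicates. Readout: TaqMan qRT-PCR of SULT2A1 mRNA, housekeeping-normalized. Bidirectional fit vs DMSO baseline.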

[3] = read-out: Transforming Growth Factor (TGFA), TGFA (gene 7039); assay: LTEA_HepaRG_TGFA: Life Technologies and Expression Analysis (LTEA) Assay for Transforming Growth Factor (TGFA) using HepaRG (AID 2283532)
How it was run: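 Differentiated HepaRG cells exposed 48 hours in serum-free induction medium, 0.5% DMSO vehicle, 8-point half-log series from 100 uM, in duplicate. TGFA mRNA by TaqMan qRT-PCR, normalised to ACTB, GAPDH, POLR2A; bidirectional fit versus DMSO.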

[4] = read-out: Transforming Growth Factor (TGFB1), TGFB1 (gene 7040); assay: LTEA_HepaRG_TGFB1: Life Technologies and Expression Analysis (LTEA) Assay for Transforming Growth Factor (TGFB1) Transporter using HepaRG (AID 2283533)
How it was run: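 qRT-PCR readout of TGFB1 transcript in HepaRG lysates, normalized to three housekeeping genes; gain or loss of signal fitted relative to 0.5% DMSO vehicle. Exposure: 48 h, 8-point curve from 100 uM, duplicate wells.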

TIMP1, TIMP1 (gene 7076) = assay: LTEA_HepaRG_TIMP1: Life Technologies and Expression Analysis (LTEA) Assay for TIMP1 using HepaRG (AID 2283534)
How it was run: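 HepaRG, 48 h exposure, 8-pt half-log series from 100 uM in 0.5% DMSO, duplicates; TIMP1 transcript by Fluidigm qRT-PCR, housekeeping-normalized; bidirectional curve fit vs DMSO baseline.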

[5] = read-out: Tumor necrosis factor receptor 1 (TNFRSF1A), TNFRSF1A (gene 7132); assay: LTEA_HepaRG_TNFRSF1A: Life Technologies and Expression Analysis (LTEA) Assay for Tumor necrosis factor receptor 1 (TNFRSF1A) using HepaRG (AID 2283535)
How it was run: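 HepaRG, 48 h plating then 48 h chemical exposure, serum-free induction media; 8-pt CRC from 100 uM, half-log, 0.5% DMSO vehicle, duplicates. Readout: TaqMan qRT-PCR (Fluidigm), housekeeping-gene normalized; bidirectional fit vs DMSO.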

[6] = read-out: Thyroid Hormone Responsive (THRSP), THRSP (gene 7069); assay: LTEA_HepaRG_THRSP: Life Technologies and Expression Analysis (LTEA) Assay for Thyroid Hormone Responsive (THRSP) using HepaRG (AID 2283536)
How it was run: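 Differentiated HepaRG cells treated 48 h in serum-free induction medium with 8 half-log concentrations up to 100 uM (0.5% DMSO), duplicates. THRSP mRNA by TaqMan qRT-PCR normalised to ACTB, GAPDH, POLR2A; bidirectional fit versus DMSO.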

[7] = read-out: UDP glucuronosyltransferase (UGT1A1), UGT1A1 (gene 54658); assay: LTEA_HepaRG_UGT1A1: Life Technologies and Expression Analysis (LTEA) Assay for UDP glucuronosyltransferase (UGT1A1) using HepaRG (AID 2283538)
How it was run: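 HepaRG cells, 0.5% DMSO vehicle, 48 h exposure in serum-free induction medium to 8-point half-log series topping at 100 uM, in duplicate. UGT1A1 mRNA by Fluidigm qRT-PCR, normalized to ACTB/GAPDH/POLR2A; bidirectional fit versus DMSO.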

[8] = read-out: UDP glucuronosyltransferase (UGT1A6), UGT1A6 (gene 54578); assay: LTEA_HepaRG_UGT1A6: Life Technologies and Expression Analysis (LTEA) Assay for UDP glucuronosyltransferase (UGT1A6) using HepaRG (AID 2283539)
How it was run: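 qRT-PCR readout of UGT1A6 mRNA (normalized to ACTB/GAPDH/POLR2A) in differentiated HepaRG cells after 48 h chemical exposure; 8 concentrations, top 100 uM, half-log steps, 0.5% DMSO. Bidirectional curve fit relative to DMSO baseline.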

[9] = read-out: Cellular tumor antigen p53 (Homo sapiens) (UniProt P04637); assay: LTEA_HepaRG_TP53: Life Technologies and Expression Analysis (LTEA) Assay for Tumor Protein P53 (TP53) using HepaRG (AID 2283537)
How it was run: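 TP53 transcript measured by qRT-PCR, normalized to three housekeeping genes, after 48 h treatment of human HepaRG cultures with chemicals from 100 uM downward in half-log steps (0.5% DMSO vehicle, serum-free induction medium). Up- or down-regulation fitted against DMSO.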

Measured: AC50

Chain of Cellular tumor antigen p53 (Homo sapiens) (P04637 whole entry, looked up): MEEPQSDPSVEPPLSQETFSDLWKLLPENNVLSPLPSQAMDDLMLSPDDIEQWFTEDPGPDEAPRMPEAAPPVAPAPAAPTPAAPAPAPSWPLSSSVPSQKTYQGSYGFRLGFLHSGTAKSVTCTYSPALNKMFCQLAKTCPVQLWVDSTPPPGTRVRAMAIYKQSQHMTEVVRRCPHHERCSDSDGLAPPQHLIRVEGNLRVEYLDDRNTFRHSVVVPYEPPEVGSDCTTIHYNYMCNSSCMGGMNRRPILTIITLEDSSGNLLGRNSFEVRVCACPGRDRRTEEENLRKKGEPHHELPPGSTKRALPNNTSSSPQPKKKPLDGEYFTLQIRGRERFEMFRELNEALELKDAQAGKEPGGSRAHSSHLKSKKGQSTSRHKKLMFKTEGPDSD

CCC(C)Nc1c([N+](=O)[O-])cc(C(C)(C)C)cc1[N+](=O)[O-] (stereo not given)
active: [7] 13.1 µM
not listed: [9]
inactive: all other assays above

O=C(O)COc1ccc(Cl)cc1Cl
inactive: all assays above

CNC(=O)/C=C(\C)OP(=O)(OC)OC
not listed: [9]
inactive: all other assays above

CCCN(CCC)c1c([N+](=O)[O-])cc(C(F)(F)F)cc1[N+](=O)[O-]
active: [7] 29.2 µM
not listed: [9]
inactive: all other assays above

CNC(=O)CSP(=S)(OC)OC
not listed: [9]
inactive: all other assays above

CC(C)N(C(=O)COc1nnc(C(F)(F)F)s1)c1ccc(F)cc1
active: [2] 13.8 µM
not listed: [6] | [8]
inactive: all other assays above

CCC(C)(C)C(=O)OC1=C(c2ccc(Cl)cc2Cl)C(=O)OC12CCCCC2
inactive: all assays above

O=[N+]([O-])/N=C1\NCCN1Cc1ccc(Cl)nc1
active: [1] 50 µM | [2] 31.8 µM | [5] 28.1 µM | [6] 50 µM
not listed: [9]
inactive: all other assays above

Cc1[nH]c(=O)n(C(C)(C)C)c(=O)c1Cl
active: [6] 50 µM | [7] 31 µM
not listed: [9]
inactive: all other assays above

N#CN
not listed: [9]
inactive: all other assays above

O=C(NC(=O)c1c(F)cccc1F)Nc1ccc(OC(F)(F)C(F)OC(F)(F)F)c(Cl)c1 (stereo not given)
active: [6] 6.25 µM
not listed: [9]
inactive: all other assays above

COP(=S)(OC)Oc1ccc(SC)c(C)c1
active: [7] 25.2 µM
inactive: all other assays above

N#Cc1c(Cl)c(Cl)c(Cl)c(C#N)c1Cl
active: TIMP1, TIMP1 (gene 7076) 22.5 µM | [6] 13.2 µM
inactive: all other assays above

CN1CSC(=S)N(C)C1
inactive: all assays above
